Activity calls are given as the source filed them. The calls were made as follows: active = hit-call score of the fitted dose curve at least 0.9, where 1 is the maximum; inactive = score below 0.9.
Legend:
[1] = read-out: Vascular cell adhesion molecule 1 (VCAM1), VCAM1 (gene 7412); assay: BSK_hDFCGF_VCAM1: BioMAP Diversity Plus: hDFCGF Assay for Vascular cell adhesion molecule 1 (VCAM1) Biomarker Activity (AID 2283065); conditions: primary human foreskin fibroblasts; actives raise or lower the signal;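 as to AC50: VCAM-1 protein level quantified by ELISA after 24 h chemical exposure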
Summary of the method: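 Human foreskin fibroblast primary cells, chemical exposure 24 h; VCAM-1 by ELISA; bidirectional fit, DMSO = negative control/baseline.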

[2] = read-out: Plasminogen activator inhibitor-1 (PAI1), SERPINE1 (gene 5054); assay: BSK_hDFCGF_PAI1: BioMAP Diversity Plus: hDFCGF Assay for Plasminogen activator inhibitor-1 (PAI1) Biomarker Activity (AID 2283066); conditions: primary human foreskin fibroblasts; actives raise or lower the signal
Summary of the method: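 Primary dermal fibroblasts (human foreskin), hDFCGF system; compound 24 h; PAI-1 by ELISA; bidirectional fit vs DMSO control.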

[3] = read-out: Intercellular Adhesion Molecule 1 (ICAM1), ICAM1 (gene 3383); assay: BSK_KF3CT_ICAM1: BioMAP Diversity Plus: KF3CT Assay for Intercellular Adhesion Molecule 1 (ICAM1) Biomarker Activity (AID 2283067); conditions: primary human keratinocytes with fibroblasts; actives raise or lower the signal
Summary of the method: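 ICAM-1 levels are measured by ELISA 24 h after dosing a primary human co-culture of keratinocytes and foreskin fibroblasts. Activity in either direction is fitted relative to DMSO vehicle.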

[4] = BSK_KF3CT_SRB: Viability Assessment in the BioMAP Diversity Plus: KF3CT Assay (AID 2283069); conditions: primary human keratinocytes with fibroblasts;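 also: total protein by sulforhodamine B staining as a cytotoxicity measure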
Summary of the method: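 Human primary keratinocyte plus foreskin fibroblast co-culture exposed to chemicals for 24 h. Total protein measured by 0.1% sulforhodamine B staining after 10% TCA fixation, read at 560 nm; bidirectional fitting versus DMSO baseline.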

[5] = read-out: Interleukin-1 alpha (IL1a), IL1A (gene 3552); assay: BSK_KF3CT_IL1a: BioMAP Diversity Plus: KF3CT Assay for Interleukin-1 alpha (IL1a) Biomarker Activity (AID 2283070); conditions: primary human keratinocytes with fibroblasts; actives raise or lower the signal
Summary of the method: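 Human keratinocyte plus foreskin fibroblast primary co-culture, sampled 24 h after chemical dosing. IL-1a measured by ELISA; responses fitted bidirectionally against DMSO baseline (negative control), so gain or loss of signal both count.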

[6] = read-out: TIMP metallopeptidase inhibitor 2 (TIMP2), TIMP2 (gene 7077); assay: BSK_KF3CT_TIMP2: BioMAP Diversity Plus: KF3CT Assay for TIMP metallopeptidase inhibitor 2 (TIMP2) Biomarker Activity (AID 2283071); conditions: primary human keratinocytes with fibroblasts; actives raise or lower the signal
Summary of the method: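 Cells: human keratinocytes co-cultured with foreskin fibroblasts. Treat with chemical, 24 h. Measure TIMP-2 by ELISA; fit curves bidirectionally vs DMSO baseline.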

[7] = read-out: Transforming growth factor beta 1 (TGFb1), TGFB1 (gene 7040); assay: BSK_KF3CT_TGFb1: BioMAP Diversity Plus: KF3CT Assay for Transforming growth factor beta 1 (TGFb1) Biomarker Activity (AID 2283072); conditions: primary human keratinocytes with fibroblasts; actives raise or lower the signal
Summary of the method: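 Primary human skin cells (keratinocytes, foreskin fibroblasts) were co-cultured, exposed to test chemical and sampled at 24 h. TGF-b1 levels were measured by ELISA and fitted bidirectionally relative to DMSO.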

[8] = read-out: C-C motif chemokine 2 (Homo sapiens) (UniProt P13500); assay: BSK_KF3CT_MCP1: BioMAP Diversity Plus: KF3CT Assay for Monocyte Chemoattractant Protein 1 (MCP1/CCL2) Biomarker Activity (AID 2283073); conditions: primary human keratinocytes with fibroblasts; actives raise or lower the signal
Summary of the method: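 ELISA readout of MCP-1 after 24 h chemical dosing of a human skin primary co-culture of keratinocytes and foreskin fibroblasts. Activity was fitted in both directions against DMSO.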

[9] = read-out: Matrix Metallopeptidase 9 (MMP9), MMP9 (gene 4318); assay: BSK_KF3CT_MMP9: BioMAP Diversity Plus: KF3CT Assay for Matrix Metallopeptidase 9 (MMP9) Biomarker Activity (AID 2283074); conditions: primary human keratinocytes with fibroblasts; actives raise or lower the signal;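 as to AC50: MMP9 protein level quantified by ELISA in the co-culture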
Summary of the method: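 Keratinocyte plus foreskin fibroblast human primary skin co-culture was dosed with chemical and MMP-9 was quantified by ELISA 24 h later. Bidirectional curve fitting used DMSO as negative control and activity baseline.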

[10] = read-out: urokinase plasminogen activator (uPA), PLAU (gene 5328); assay: BSK_KF3CT_uPA: BioMAP Diversity Plus: KF3CT Assay for urokinase plasminogen activator (uPA) Biomarker Activity (AID 2283075); conditions: primary human keratinocytes with fibroblasts; actives raise or lower the signal
Summary of the method: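 Human keratinocyte plus foreskin fibroblast primary co-culture exposed to chemical for 24 h. uPA levels were quantified by ELISA, and activity was fitted bidirectionally against a DMSO negative-control baseline.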

[11] = read-out: CD40, CD40 (gene 958); assay: BSK_LPS_CD40: BioMAP Diversity Plus: LPS Assay for CD40 Biomarker Activity (AID 2283076); conditions: primary human HUVEC with PBMC; actives raise or lower the signal
Summary of the method: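 Cells were dosed, incubated 24 h, then assayed for CD40 by ELISA. Gain or loss of signal was analysed relative to DMSO controls. The culture paired human umbilical vein endothelium with peripheral blood mononuclear cells.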

[12] = read-out: E-selectin (Homo sapiens) (UniProt P16581); assay: BSK_LPS_Eselectin: BioMAP Diversity Plus: LPS Assay for Eselectin Biomarker Activity (AID 2283077); conditions: primary human HUVEC with PBMC; actives raise or lower the signal
Summary of the method: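 Primary human vascular co-culture (endothelium plus PBMC) was dosed with chemical, then E-selectin quantified by ELISA at 24 h. Endpoint values derive from bidirectional curve fitting relative to DMSO.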

[13] = read-out: Interleukin-8 (IL8), CXCL8 (gene 3576); assay: BSK_LPS_IL8: BioMAP Diversity Plus: LPS Assay for Interleukin-8 (IL8) Biomarker Activity (AID 2283078); conditions: primary human HUVEC with PBMC; actives raise or lower the signal
Summary of the method: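 Readout is IL-8 by ELISA, taken 24 h after compounds were added to LPS-stimulated endothelial/PBMC co-cultures. Both increases and decreases relative to DMSO control were scored through bidirectional fitting.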

[14] = BSK_LPS_SRB: Viability Assessment in the BioMAP Diversity Plus: LPS Assay (AID 2283079); conditions: primary human HUVEC with PBMC;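 also: total protein by sulforhodamine B absorbance as a cytotoxicity measure; measured one day after compound addition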
Summary of the method: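 Readout is SRB absorbance at 560 nm (0.1% stain, TCA-fixed parallel cultures) as a total-protein cytotoxicity measure. Cells: primary human umbilical vein endothelium plus peripheral blood mononuclear cells, 24 h after chemical exposure; DMSO served as baseline.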

[15] = read-out: Interleukin-1 alpha (IL1a), IL1A (gene 3552); assay: BSK_LPS_IL1a: BioMAP Diversity Plus: LPS Assay for Interleukin-1 alpha (IL1a) Biomarker Activity (AID 2283080); conditions: primary human HUVEC with PBMC; actives raise or lower the signal
Summary of the method: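 ELISA read-out of IL-1 alpha from a human primary vascular co-culture (endothelium plus PBMC) under LPS, sampled 24 hours post-dosing. Activity was fitted in both directions relative to DMSO controls.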

[16] = read-out: Monocyte Chemoattractant Protein-1 (MCP1), CCL2 (gene 6347); assay: BSK_LPS_MCP1: BioMAP Diversity Plus: LPS Assay for Monocyte Chemoattractant Protein-1 (MCP1) Biomarker Activity (AID 2283081); conditions: primary human HUVEC with PBMC; actives raise or lower the signal;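 as to AC50: secreted MCP-1 protein quantified by ELISA in culture supernatant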
Summary of the method: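 Human endothelial–PBMC co-cultures were dosed with chemical, then LPS-driven MCP-1 levels were quantified by ELISA at 24 h. Activity in either direction was fitted versus DMSO negative control.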

[17] = BSK_LPS_PGE2: BioMAP Diversity Plus: LPS Assay for Prostaglandin E2 (PGE2) Biomarker Activity (AID 2283082); conditions: primary human HUVEC with PBMC; actives raise or lower the signal;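 as to AC50: secreted prostaglandin E2 measured by ELISA in LPS-stimulated co-culture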
Summary of the method: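 LPS-activated HUVEC/PBMC co-culture; cmpd dosed, 24 h; PGE2 by ELISA; bidirectional fit vs DMSO; SRB (0.1%, TCA-fixed, 560 nm) in parallel plates for overt cytotox.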

[18] = read-out: Macrophage colony-stimulating factor (MCSF), CSF1 (gene 1435); assay: BSK_LPS_MCSF: BioMAP Diversity Plus: LPS Assay for Macrophage colony-stimulating factor (MCSF) Biomarker Activity (AID 2283083); conditions: primary human HUVEC with PBMC; actives raise or lower the signal
Summary of the method: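 ELISA readout of M-CSF after 24 h compound exposure in a human endothelial/PBMC co-culture. Activity, in either direction, is fitted relative to DMSO vehicle.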

[19] = read-out: Tissue Factor, F3 (gene 2152); assay: BSK_LPS_TissueFactor: BioMAP Diversity Plus: LPS Assay for Tissue Factor Biomarker Activity (AID 2283084); conditions: primary human HUVEC with PBMC; actives raise or lower the signal
Summary of the method: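 ELISA signal for cell-surface Tissue Factor (CD142) was read 24 h after compound dosing of an LPS-stimulated human endothelial–PBMC primary co-culture. Gain or loss of signal was scored relative to DMSO.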

Measured: AC50

Chain of E-selectin (Homo sapiens) (P16581 whole entry, looked up): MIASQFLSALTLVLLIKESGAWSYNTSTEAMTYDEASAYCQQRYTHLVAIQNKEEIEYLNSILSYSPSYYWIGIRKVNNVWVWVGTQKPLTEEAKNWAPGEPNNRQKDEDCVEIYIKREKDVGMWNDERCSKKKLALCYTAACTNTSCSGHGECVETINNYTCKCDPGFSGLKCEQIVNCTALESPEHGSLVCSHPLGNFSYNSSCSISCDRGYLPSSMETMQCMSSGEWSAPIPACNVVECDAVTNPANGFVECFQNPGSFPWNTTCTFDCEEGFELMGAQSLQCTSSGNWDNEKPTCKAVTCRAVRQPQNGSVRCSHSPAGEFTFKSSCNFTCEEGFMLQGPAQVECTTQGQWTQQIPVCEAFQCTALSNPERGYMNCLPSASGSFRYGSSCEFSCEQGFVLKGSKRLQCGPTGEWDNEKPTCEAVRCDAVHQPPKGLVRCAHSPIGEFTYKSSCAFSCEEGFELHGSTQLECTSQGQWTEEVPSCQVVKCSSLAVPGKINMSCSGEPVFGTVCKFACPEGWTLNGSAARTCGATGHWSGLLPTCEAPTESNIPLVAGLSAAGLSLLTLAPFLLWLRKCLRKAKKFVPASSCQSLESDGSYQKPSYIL

CC(C)(C)c1cc(O)ccc1O
active: [1] 3.31 µM | [2] 5.24 µM | [3] 30.8 µM | [4] 29.9 µM | [5] 28.3 µM | [6] 20 µM | [7] 20 µM | [8] 36 µM | [9] 29.5 µM | [10] 31.3 µM | [11] 5.75 µM | [12] 12.4 µM | [13] 13.1 µM | [14] 28.5 µM | [15] 14.5 µM | [16] 13 µM | [17] 5.94 µM | [18] 12.1 µM | [19] 20 µM

O=[N+]([O-])c1ccc(O)c([N+](=O)[O-])c1
inactive: [1] | [2] | [3] | [4] | [5] | [6] | [7] | [8] | [9] | [10] | [11] | [12] | [13] | [14] | [15] | [16] | [17] | [19]

COC[C@H](C)N(C(=O)CCl)c1c(C)csc1C
inactive: [1] | [2] | [3] | [4] | [5] | [6] | [7] | [8] | [9] | [10] | [11] | [12] | [13] | [14] | [15] | [16] | [17] | [18] | [19]

C=CC(=O)OCCCCCC(C)C
inactive: [1] | [2] | [3] | [4] | [5] | [6] | [7] | [8] | [9] | [10] | [11] | [12] | [13] | [14] | [15] | [16] | [17] | [19]

O=C(OC1CCCCC1)c1ccccc1C(=O)OC1CCCCC1
inactive: [3] | [4] | [8] | [10] | [17]
active: [1] 6.34 µM | [2] 12.3 µM | [5] 15.3 µM | [6] 20.9 µM | [7] 2.62 µM | [9] 9.72 µM | [11] 15.5 µM | [12] 20.9 µM | [13] 20.9 µM | [14] 20.9 µM | [15] 20.9 µM | [16] 27.9 µM | [19] 20.9 µM
